{"source": "the antibiotic and cytotoxicity screens of Wong et al. (2023)", "note": "In all, about 39,000 compounds went through this assay and about 3,300 (8.5%) were called active. This excerpt belongs to a sample that is enriched for actives.", "data": [{"tested_on": "HepG2", "test": "cytotoxicity call (relative viability < 0.9)", "details": "10 µM", "values": [{"smiles": "CCCNC(=O)N1C[C@]2(CN(C2)S(=O)(=O)c2ccc(cc2)OC)c2c(n(c3cc(ccc23)OC)C)[C@@H]1CO", "cytotoxicity call": "inactive"}, {"smiles": "CCCCCCCCCCCCCCCCCCOC[C@H](COP(=O)(O)O[C@H]1[C@@H](O)[C@@H](O)[C@@H](O)C[C@@H]1OC)OC", "cytotoxicity call": "inactive"}, {"smiles": "C[C@@H]1CN([C@H](C)CO)C(=O)c2cc(NS(=O)(=O)c3ccc(Cl)cc3)ccc2O[C@@H](C)CCCCO[C@@H]1CN(C)C(=O)c1ccncc1", "cytotoxicity call": "inactive"}, {"smiles": "C[C@@H]1CN([C@@H](C)CO)C(=O)c2cccc(NC(=O)C3CCCCC3)c2O[C@H]1CN(C)Cc1ccc(C(=O)Nc2ccccc2N)cc1", "cytotoxicity call": "inactive"}, {"smiles": "O=C(C[C@@H]1C=C[C@@H](NC(=O)c2ccncc2)[C@@H](CO)O1)NCc1ccncn1", "cytotoxicity call": "inactive"}, {"smiles": "COc1ccc([C@@H](NC(=O)C2CCN(Cc3ccc(Oc4ccccc4)cc3)CC2)c2ccccn2)cc1", "cytotoxicity call": "inactive"}, {"smiles": "C[C@H](CO)N1C[C@H](C)[C@@H](CN(C)Cc2ccc(-c3ccccc3)cc2)Oc2ccc(NC(=O)Nc3cccc4ccccc34)cc2CC1=O", "cytotoxicity call": "inactive"}, {"smiles": "C[C@@H]1CN([C@H](C)CO)C(=O)c2cc(NC(=O)CCC(F)(F)F)ccc2O[C@@H](C)CCCCO[C@@H]1CN(C)C(=O)CCC(F)(F)F", "cytotoxicity call": "inactive"}, {"smiles": "C[C@H]1CCCCO[C@H](CN(C)S(C)(=O)=O)[C@@H](C)CN([C@@H](C)CO)C(=O)c2cc(NS(C)(=O)=O)ccc2O1", "cytotoxicity call": "inactive"}, {"smiles": "O=C(C[C@@H]1CC[C@H]2[C@@H](COC[C@@H](O)CN2S(=O)(=O)c2cccc(Cl)c2)O1)N1CCOCC1", "cytotoxicity call": "inactive"}, {"smiles": "OCc1cn(-c2ccccc2)nn1", "cytotoxicity call": "inactive"}, {"smiles": "COc1cccc2c1C(=O)c1c(O)c3c(c(O)c1C2=O)CC(O)(C(=O)CO)CC3OC1CC(N)C(O)C(C)O1.Cl", "note": "(stereo unspecified)", "cytotoxicity call": "active"}, {"smiles": "COc1ccc(S(=O)(=O)Nc2ccc3c(c2)C(=O)N([C@@H](C)CO)C[C@H](C)[C@@H](CN(C)Cc2ccc(Cl)c(Cl)c2)O3)cc1", "cytotoxicity call": "inactive"}, {"smiles": "CNC(=O)C(=O)Nc1ccc(C)c(F)c1", "cytotoxicity call": "inactive"}, {"smiles": "COc1ccc(S(=O)(=O)N2C[C@@H](O)COC[C@H]3O[C@@H](CC(=O)NCCN4CCCCC4)CC[C@@H]32)cc1", "cytotoxicity call": "inactive"}, {"smiles": "COc1ccc(S(=O)(=O)Nc2ccc3c(c2)C(=O)N([C@@H](C)CO)C[C@@H](C)[C@@H](CN(C)CC2CCCCC2)OCCCC[C@@H](C)O3)cc1", "cytotoxicity call": "active"}, {"smiles": "Cc1noc(C)c1NC(=O)Nc1ccc2c(c1)C(=O)N([C@H](C)CO)C[C@H](C)[C@@H](CN(C)Cc1ccc(Cl)c(Cl)c1)O2", "cytotoxicity call": "inactive"}, {"smiles": "C[C@@H]1CN([C@@H](C)CO)S(=O)(=O)c2ccc(C#CC3(O)CCCC3)cc2O[C@H]1CN(C)C(=O)c1ccccc1", "cytotoxicity call": "inactive"}, {"smiles": "C[C@H](CO)N1C[C@H](C)[C@@H](CN(C)S(=O)(=O)c2ccc(Cl)cc2)OCCCC[C@H](C)Oc2ccc(NC(=O)Nc3ccccc3)cc2C1=O", "cytotoxicity call": "inactive"}, {"smiles": "Cc1cc(C)c(N(Cc2ccccc2)S(=O)(=O)c2ccc(OCCNC(=O)c3cc4ccccc4o3)cc2)c(C(=O)NO)c1", "cytotoxicity call": "active"}, {"smiles": "CC(C)NC(=O)Nc1ccc2c(c1)C(=O)N([C@H](C)CO)C[C@@H](C)[C@H](CN(C)Cc1ccc(C(F)(F)F)cc1)OCCCC[C@H](C)O2", "cytotoxicity call": "active"}, {"smiles": "O=C(/C=C/c1ccc(O)c(O)c1)O[C@H]1[C@H](O)[C@@H](O)[C@H](OCCc2ccc(O)c(O)c2)O[C@@H]1CO", "cytotoxicity call": "inactive"}, {"smiles": "CC(C)NCC(O)c1ccc(O)c(O)c1.Cl", "note": "(stereo unspecified)", "cytotoxicity call": "active"}, {"smiles": "O=C(C[C@@H]1C=C[C@@H](NC(=O)c2cccnc2)[C@H](CO)O1)NCCN1CCCCC1", "cytotoxicity call": "inactive"}, {"smiles": "C[C@@H]1CCCCO[C@H](CN(C)Cc2ccc(C(=O)O)cc2)[C@H](C)CN([C@@H](C)CO)C(=O)c2cc(NC(=O)Nc3ccc(F)cc3)ccc2O1", "cytotoxicity call": "inactive"}, {"smiles": "Cc1ccc(S(=O)(=O)Nc2cccc3c2O[C@H](CN(C)C(=O)Nc2ccc(C(F)(F)F)cc2)[C@H](C)CN([C@H](C)CO)C3=O)cc1", "cytotoxicity call": "inactive"}, {"smiles": "C[C@H]1CCCCO[C@H](CN(C)S(=O)(=O)c2cccs2)[C@@H](C)CN([C@@H](C)CO)C(=O)c2cc(NC(=O)Nc3ccc(F)cc3)ccc2O1", "cytotoxicity call": "inactive"}, {"smiles": "C[C@@H]1CN([C@@H](C)CO)C(=O)c2cc(NS(=O)(=O)c3cn(C)cn3)ccc2O[C@@H](C)CCCCO[C@@H]1CN(C)C(=O)Nc1cccc2ccccc12", "cytotoxicity call": "active"}, {"smiles": "COc1ccc(S(=O)(=O)Nc2ccc3c(c2)CC(=O)N([C@H](C)CO)C[C@@H](C)[C@@H](CN(C)Cc2ccc(-c4ccccc4)cc2)O3)cc1", "cytotoxicity call": "active"}, {"smiles": "O=C1NC(=O)[C@@]2(CCOc3ccc(F)cc32)N1", "cytotoxicity call": "inactive"}, {"smiles": "C=CCC[C@@H](Cc1ccc(F)cc1)C(=O)O[C@@H](CNC(=O)[C@@H](CC=C)CC(=O)N(CCO)Cc1ccccc1)c1ccccc1", "cytotoxicity call": "active"}, {"smiles": "O=C(CCCCCC(=O)N/N=C/[C@H](O)[C@H](O)[C@@H](O)[C@@H](O)CO)NO", "cytotoxicity call": "inactive"}, {"smiles": "C[C@H]1CN([C@@H](C)CO)S(=O)(=O)c2ccc(-c3cccnc3)cc2O[C@@H]1CN(C)C(=O)NC1CCCC1", "cytotoxicity call": "inactive"}, {"smiles": "C[C@@H]1CCCCO[C@@H](CN(C)Cc2ccccc2)[C@@H](C)CN([C@H](C)CO)C(=O)c2cc(NC(=O)Nc3ccccc3)ccc2O1", "cytotoxicity call": "inactive"}, {"smiles": "C[C@@H]1CN([C@H](C)CO)C(=O)c2cc(NC(=O)Nc3ccc(F)cc3)ccc2O[C@@H](C)CCCCO[C@@H]1CN(C)Cc1ccc2c(c1)OCO2", "cytotoxicity call": "inactive"}, {"smiles": "C[C@@H]1CCCCO[C@H](CN(C)C(=O)Nc2ccc(C(F)(F)F)cc2)[C@@H](C)CN([C@H](C)CO)C(=O)c2cc(NS(=O)(=O)c3cn(C)cn3)ccc2O1", "cytotoxicity call": "inactive"}, {"smiles": "COc1cccc(NC(=O)N(C)C[C@H]2Oc3ncc(C#Cc4ccncc4)cc3C(=O)N([C@H](C)CO)C[C@H]2C)c1", "cytotoxicity call": "active"}, {"smiles": "C[C@@H]1CCCCO[C@@H](CN(C)Cc2ccc(F)cc2)[C@H](C)CN([C@@H](C)CO)C(=O)c2cc(NC(=O)Nc3ccccc3)ccc2O1", "cytotoxicity call": "inactive"}, {"smiles": "C[C@@H]1CCCCO[C@@H](CN(C)C(=O)NC2CCCCC2)[C@@H](C)CN([C@H](C)CO)C(=O)c2cc(NC(=O)c3ccccc3)ccc2O1", "cytotoxicity call": "inactive"}, {"smiles": "C[C@H]1CCCCO[C@H](CN(C)Cc2ccc(C(F)(F)F)cc2)[C@@H](C)CN([C@@H](C)CO)C(=O)c2cc(NC(=O)C3CCCCC3)ccc2O1", "cytotoxicity call": "active"}, {"smiles": "CNC[C@H]1OCCCC[C@@H](C)Oc2ccc(NS(=O)(=O)c3cn(C)cn3)cc2C(=O)N([C@@H](C)CO)C[C@H]1C", "cytotoxicity call": "inactive"}, {"smiles": "C[C@@H]1CN([C@@H](C)CO)C(=O)c2cc(NS(=O)(=O)c3cccs3)ccc2O[C@@H]1CN(C)S(=O)(=O)c1cccs1", "cytotoxicity call": "inactive"}, {"smiles": "Cc1noc(C)c1NC(=O)N(C)C[C@H]1Oc2c(NC(=O)c3cnccn3)cccc2C(=O)N([C@@H](C)CO)C[C@H]1C", "cytotoxicity call": "inactive"}, {"smiles": "O=C(C[C@H]1C[C@@H]2c3cc(NC(=O)Nc4ccc(C(F)(F)F)cc4)ccc3O[C@@H]2[C@@H](CO)O1)NC1CCCCC1", "cytotoxicity call": "inactive"}, {"smiles": "CC=NN(C)C=O", "cytotoxicity call": "inactive"}, {"smiles": "Cc1noc(C)c1S(=O)(=O)N(C)C[C@H]1OCCCC[C@@H](C)Oc2ccc(NS(C)(=O)=O)cc2C(=O)N([C@H](C)CO)C[C@@H]1C", "cytotoxicity call": "inactive"}, {"smiles": "CC(C)NC(=O)Nc1ccc2c(c1)C(=O)N([C@@H](C)CO)C[C@H](C)[C@H](CN(C)Cc1ccc(C(F)(F)F)cc1)OCCCC[C@H](C)O2", "cytotoxicity call": "inactive"}, {"smiles": "C[C@H](CO)N1C[C@H](C)[C@@H](CN(C)S(=O)(=O)c2cn(C)cn2)Oc2c(NC(=O)c3nc4ccccc4s3)cccc2C1=O", "cytotoxicity call": "inactive"}, {"smiles": "C[C@H]1CN([C@@H](C)CO)C(=O)Cc2cc(NC(=O)CCC(F)(F)F)ccc2O[C@@H]1CN(C)Cc1ccc(Cl)c(Cl)c1", "cytotoxicity call": "inactive"}, {"smiles": "C[C@H](NC(=O)C[C@@H]1C[C@H]2c3cc(NC(=O)Nc4ccc(C(F)(F)F)cc4)ccc3O[C@H]2[C@@H](CO)O1)c1ccccc1", "cytotoxicity call": "inactive"}, {"smiles": "CN(C)CCCNC(=O)C[C@@H]1CC[C@H]2[C@H](COc3ccc(NC(=O)c4cccc(F)c4)cc3C(=O)N2C)O1", "cytotoxicity call": "inactive"}, {"smiles": "COc1ccc([C@H]2CC=CC[C@H](C)Oc3ccccc3C(=O)N(C)[C@@H](Cc3ccccc3)C(=O)N2)c(OC)c1", "cytotoxicity call": "inactive"}, {"smiles": "CCS(=O)(=O)N1C[C@]2(C1)CN([C@@H](CO)c1[nH]c3cc(ccc3c12)OC)C(=O)Nc1c(noc1C)C", "cytotoxicity call": "inactive"}, {"smiles": "COCCOC(=O)N1C(=O)[C@@]2(c3cc(C#CC4(O)CCCCCC4)ccc31)[C@H](C(=O)NC[C@H](O)c1ccccc1)[C@H]1C(=O)O[C@H](c3ccccc3)[C@H](c3ccccc3)N1[C@@H]2c1ccc(OCCO)cc1", "cytotoxicity call": "inactive"}, {"smiles": "C[C@@H]1CN([C@@H](C)CO)C(=O)c2cc(NS(=O)(=O)c3ccc(Cl)cc3)ccc2O[C@@H](C)CCCCO[C@H]1CN(C)C(=O)c1ccccc1", "cytotoxicity call": "inactive"}, {"smiles": "C[C@@H]1CN([C@@H](C)CO)C(=O)c2cc(NS(=O)(=O)c3cn(C)cn3)ccc2O[C@@H]1CN(C)C(=O)NC1CCCCC1", "cytotoxicity call": "inactive"}, {"smiles": "CC(C)(C)S(=O)N1Cc2cc(C(=O)NCc3ccc(Oc4ccccc4)cc3)nc(-c3cccc(C#CCC4CCCC4)c3)c2[C@@H]1CCO", "note": "(stereo partly specified)", "cytotoxicity call": "inactive"}, {"smiles": "COc1ccc(S(=O)(=O)Nc2ccc3c(c2)CC(=O)N([C@@H](C)CO)C[C@@H](C)[C@@H](CN(C)Cc2ccc(-c4ccccc4)cc2)O3)cc1", "cytotoxicity call": "inactive"}, {"smiles": "COC(=O)CNC(=O)/C=C/c1ccc(OC)cc1", "cytotoxicity call": "inactive"}, {"smiles": "C[C@H](CO)N1C[C@H](C)[C@H](CN(C)Cc2ccc(C(F)(F)F)cc2)OCCCC[C@H](C)Oc2ccc(NS(=O)(=O)c3ccccc3)cc2C1=O", "cytotoxicity call": "active"}, {"smiles": "CC(C)CC#Cc1ccc2c(c1)O[C@@H](CN(C)C(=O)Cc1ccncc1)[C@@H](C)CN([C@@H](C)CO)S2(=O)=O", "cytotoxicity call": "inactive"}]}]}
